CHX counter: Cycloheximide Counterscreen for Small Molecule Inhibitors of Shiga Toxin | cell reporter, cycloheximide protein synthesis inhibition counterscreen | max response, % | actives 12% (n = 300,000) | AID 2314, 2010; in the data active means max response mostly above about 13%, no sharp cut-off; inactive means mostly below about 14%; further: read at 38.3 µM for the half of the compounds with a filed dose; 0% is about no effect
NS1 function inh: qHTS Assay for Inhibitors of Influenza NS1 Protein Function | Potency, µM (doses to about 46.1 µM), inactives show at the highest dose activity, positive = more growth | actives 0.4% (n = 270,000); calls by dose curve; further: potency means the concentration at half of the fitted maximal effect; actives are rising curves; nearly all actives have a fitted effect of over 50% in size
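Compounds were scored for reversing the slow growth caused by influenza A NS1 in S. cerevisiae, measured by optical density at 600 nm. Assay medium contained 2% galactose at pH 6.0; NS1-free yeast of the same strain were the positive control.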
AmpC no deterg: qHTS Inhibitors of AmpC Beta-Lactamase (assay without detergent); AmpC nitrocefin hydrolysis, absorbance 480 nm, 0.0001% Triton; Potency, µM (highest dose often 57.1 µM), for the others: at the top dose activity change, negative = inhibition, usual class: inhibitors; actives 0.52% (n = 330,000);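 further: potency means the concentration at half of the fitted maximal effect; plate controls were no compound for no effect and no enzyme for full effect; nearly all actives have a fitted effect of over 20% in size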
Target sequence (P00811 whole entry, looked up): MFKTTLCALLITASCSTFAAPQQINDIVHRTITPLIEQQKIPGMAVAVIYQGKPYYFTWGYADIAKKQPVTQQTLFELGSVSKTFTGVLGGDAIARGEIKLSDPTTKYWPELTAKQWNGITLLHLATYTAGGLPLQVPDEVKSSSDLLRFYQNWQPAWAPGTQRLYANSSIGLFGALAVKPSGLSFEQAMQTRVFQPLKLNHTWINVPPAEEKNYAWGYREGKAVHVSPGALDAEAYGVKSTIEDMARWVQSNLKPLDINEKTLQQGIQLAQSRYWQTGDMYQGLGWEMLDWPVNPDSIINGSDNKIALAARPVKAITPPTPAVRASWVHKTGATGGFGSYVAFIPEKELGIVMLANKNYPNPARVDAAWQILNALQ
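AmpC (5.3 nM in the dispensed reagent) in 20 mM phosphate pH 7.0 with 0.01% (detergent screen) or 0.0001% Triton X-100 was preincubated with compounds for 15 min at room temperature. Nitrocefin was then added from an 800 uM solution, and hydrolysis was followed at 480 nm.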
AmpC detergent: qHTS Inhibitors of AmpC Beta-Lactamase (assay with detergent); P00811; AmpC hydrolysis of nitrocefin, absorbance 480 nm, 0.01% Triton; Potency, µM (highest dose often 114 µM), for the others: at the highest dose activity change, negative = inhibition, actives largely listed as inhibitors; actives 0.041% (n = 370,000); AID 485294, 2010;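 further: potency means the concentration at half of the fitted maximal effect; 0% = no-compound wells and -100% = no-enzyme wells; nearly all actives have a fitted effect of over 25% in size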
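20 mM phosphate pH 7.0 + 0.01% (detergent screen) or 0.0001% Triton X-100; 5.3 nM AmpC reagent; cpd preinc 15 min RT; nitrocefin (800 uM stock) to start; A480 q20 s × 4 min; Activity was normalised to no-enzyme and no-compound control wells.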
Shiga inhibitor: A qHTS for Small Molecule Inhibitors of Shiga Toxin | actives 9.2% (n = 290,000) | AID 2315, 2010 | inhibition, % at 38.7 µM | Vero cells, Shiga toxin protein synthesis inhibition reporter; in the data active means inhibition mostly above about 28%, no sharp cut-off; inactive means mostly below about 43%; further: 0% is about no effect
Starred values were filed as active, the others as inactive; [ ] = another dose, or the depositor's remark. Only a selection was taken, and hits are over-represented in it overall. Unless noted, the call rests on the fitted dose curve; in most records, active means well fitted curve in the direction sought with a large enough effect; inconclusive means small, poorly fitted or top-dose-only effect, or another doubt; inactive means no such curve, though single readings can be large; an effect the other way counts as inactive or inconclusive.

Results for CN(C)/C=N/C(=S)Nc1ccccc1F ?
CHX counter: 27.6*; NS1 function inh: -31.6%; AmpC no deterg: -5.0%; AmpC detergent: inconclusive; Shiga inhibitor: 90.2

Results for Cc1ccc(Cn2ccn(Cc3ccc(C)cc3)c(=O)c2=O)cc1 ?
AmpC detergent: 17.1%

Results for COc1ccc(OCC(=O)Nc2ccc3c(c2)N(C)C(=O)c2ccccc2S3)cc1 ?
AmpC detergent: -1.6%

What do the screens show for `COc1cccc2cc(C(=O)NCC3CCCO3)c(=O)oc12` (configuration not stated)?
CHX counter: 30.4*; NS1 function inh: 0.4%; AmpC no deterg: -9.5%; AmpC detergent: inconclusive; Shiga inhibitor: 33.3

How did CC(=O)Nc1ccc(S(=O)(=O)N(C)CC(=O)N2CCN(C(=O)c3ccco3)CC2)cc1 do in these assays?
AmpC no deterg: -10.7%

How did Brc1ccc(CSc2nnc3ccccn23)cc1 do in these assays?
CHX counter: 25.6*; AmpC no deterg: 0.2%[11.4 µM]; AmpC detergent: -13.1%; Shiga inhibitor: 49.7*

Results for CC1(C)CNc2cc([N+](=O)[O-])ccc2S1 ?
CHX counter: 39.3*; NS1 function inh: -6.1%; AmpC no deterg: -11.2%; AmpC detergent: -6.4%; Shiga inhibitor: 58.1*

What do the screens show for `O=C(N/N=C/c1c[nH]c2ccccc12)c1ccn(Cc2ccc(Cl)cc2Cl)n1`?
CHX counter: 7.8; NS1 function inh: 7.5%; AmpC no deterg: -33.9%; AmpC detergent: -0.8%; Shiga inhibitor: 9.7

Results for Clc1cccc(Cl)c1CSc1nnc2ccccn12 ?
CHX counter: 0.7; NS1 function inh: 6.3%; AmpC no deterg: -14.8%; AmpC detergent: 7.0%; Shiga inhibitor: 22.4

What do the screens show for `Cc1noc(C)c1C(=O)Nc1nc(-c2cccs2)cs1`?
AmpC no deterg: -29.8%; AmpC detergent: -1.1%

Results for N=c1c2c(ncn1Cc1ccco1)Oc1c(ccc3ccccc13)C2c1ccccc1 (configuration not stated) ?
CHX counter: 23.3*; NS1 function inh: inconclusive; AmpC no deterg: -24.3%; AmpC detergent: -10.3%; Shiga inhibitor: 17.6*

Results for COc1ccccc1C(=O)Nc1nc2ccccc2s1 ?
CHX counter: -13.2; NS1 function inh: -13.9%; AmpC no deterg: 2.4%; AmpC detergent: -7.0%

Results for O=C(Nc1ccc(NC(=O)c2sc3ccccc3c2Cl)cc1)c1ccco1 ?
CHX counter: -5.5; NS1 function inh: -4.2%; AmpC no deterg: -9.3%; AmpC detergent: -11.7%; Shiga inhibitor: -11.4

What do the screens show for `COc1ccc(N/C=C2\CCc3ccccc3C2=O)cc1`?
CHX counter: 3.3; NS1 function inh: -35.0%; AmpC no deterg: -37.3%; AmpC detergent: -2.2%; Shiga inhibitor: -3.7

Results for COc1ccc(NC(=O)c2cc(C)n(Cc3cccs3)c2C)cc1 ?
CHX counter: 62.1*; NS1 function inh: -5.5%; AmpC no deterg: -33.9%; AmpC detergent: -4.7%; Shiga inhibitor: 82.1*

What do the screens show for `Clc1cnc(N/N=C/c2ccco2)c(Cl)c1`?
CHX counter: 57.2*; NS1 function inh: -18.3%; AmpC no deterg: -15.7%; AmpC detergent: inconclusive; Shiga inhibitor: 94.5*

Results for COc1cc2c(cc1OC)[C@@]13CCN4CC5=CCO[C@H](CC(=O)O)[C@@H]([C@H]1N2)[C@H]5C[C@H]43 ?
NS1 function inh: 7.9%

How did CN=CC1=C(O)c2ccccc2C1=O do in these assays?
CHX counter: 41.5*; NS1 function inh: -0.7%; AmpC no deterg: -20.3%; AmpC detergent: 2.9%; Shiga inhibitor: 75.9*

What do the screens show for `COC(=O)c1ccc(/C=C/C(=O)c2cccc(OC)c2)cc1`?
CHX counter: 69.8*; NS1 function inh: -9.1%; AmpC no deterg: -16.9%; AmpC detergent: -2.4%; Shiga inhibitor: 51.6*

Results for COc1ccccc1N=c1oc2cc(O)ccc2cc1C(N)=O ?
CHX counter: 13.6*; NS1 function inh: -64.8%; AmpC no deterg: -29.2%; AmpC detergent: -4.2%; Shiga inhibitor: 18.5

Results for CN(C)CCCN(C(=O)CCSc1ccccc1)c1nc2cc3c(cc2s1)OCO3 ?
CHX counter: 3.2; AmpC no deterg: 160.0%; AmpC detergent: inconclusive; Shiga inhibitor: -3.8

Screens deposited in PubChem BioAssay by National Center for Advancing Translational Sciences (NCATS).
